The record followed here is ChEMBL document CHEMBL3988442, “University of Dundee, Small-Polar-MMV Screening Library” (2021).

Out of some 53,000 compounds screened, about 900 (1.7%) showed an effect of 50% or more. This excerpt belongs to a sample that is enriched for strong results.

This assay concerns Mycobacterium tuberculosis. Kind of assay: Cornell - Phenotypic assay to identify agents that inhibit growth of Mycobacterium tuberculosis. The class given is functional. Details: scale not given: direction of the effect not stated beside the values. To be noted: 10 mM as filed; unlikely as a test dose.
For `Cc1nc(CCN2CCC(Oc3ccccc3F)CC2)cs1`, the “Percent Effect” value came to 0.3496%.

Consider `Cc1c(Cl)cccc1NC(=O)N1CCN(Cc2ccccn2)CC1`, for which the “Percent Effect” value is 28.2%.

On to `Fc1cccc(CN2CCC[C@H](Cn3nnc(-c4ccccn4)n3)C2)c1`, for which the “Percent Effect” value is recorded as 14.75%. To `Cc1nn(C)cc1C1CC(=O)Nc2c1cnn2C` (centres undefined) belongs 30.3%; to `C[C@H](NC(=O)N1CCN(c2ccc(Cl)cc2)CC1)C(=O)N1CCSCC1`, 11.26%; to `Cc1nnc(C2Cc3ccccc3CN2Cc2ncc(Cl)n2C)o1` (centres undefined), -18.28%. To `CC(C)(C)n1ncc2c(=O)[nH]c(NC3CC=CC3)nc21` belongs 82.93%; to `NC(c1ccccc1)c1ccc(OC(F)F)cc1` (centres undefined), 11.06%; to `COc1cccc(N2CCC(CNC(=O)NCc3ccco3)C2)c1` (centres undefined), -31.24%. As for `c1cc(C2CCN(c3cnccn3)CC2)ncn1`, the figure is 5.379%; as for `O=C(NCC(O)c1ccsc1)c1sccc1OC(F)F` (centres undefined), 14.09%; as for `CC(CCc1ccco1)NC(=O)Nc1cc(C(F)(F)F)c[nH]c1=O` (centres undefined), 102.9%. Consider `CCOc1ccccc1-c1cc(N)[nH]n1.Cl`, for which the “Percent Effect” value is on record as 108.1%.

Regarding `Cc1cccc(NC2CCN(C(=O)Nc3cc(F)ccc3F)CC2)n1`, the “Percent Effect” value was found to be 0.502%. Turning to `CCN1CC(C(=O)N(C)Cc2cc3cc(F)ccc3[nH]2)CC1=O` (centres undefined), the “Percent Effect” value was 42.66%.

With `Cn1cc(CNC(=O)Nc2ccc(S(=O)(=O)C(F)F)cc2)cn1`, the “Percent Effect” value was 33.37%. As for `CC(C)CCN1C(=O)C2(NC(=O)c3ccccc3O2)c2ccccc21` (centres undefined), the figure is 40.69%. Take `O=C1CCC(c2nc(C3CCN(C(=O)C4CC4)CC3)no2)N1` (centres undefined): the “Percent Effect” value is given as 13.14%.

For `Fc1ccccc1CN1CCC[C@@H](Cn2nnc(-c3cccs3)n2)C1`, the “Percent Effect” value came out at 75.98%. To `COc1ccccc1C1Cn2c(C)cnc2CN1Cc1ccc(C)nc1` (centres undefined) belongs -10.88%. To `COc1ccc(-c2nc(CN3CC(n4nc(C)cc4C)C3)no2)cc1` belongs 46.41%; to `Cc1ccc(NS(=O)(=O)c2cnn(Cc3ccccc3)c2)c(C(=O)O)c1`, -25.98%. To `CCOCC(=O)NCCc1nc(C)cc(C(F)(F)F)n1` belongs 8.236%. As for `Cc1[nH]nc2ncc(C(=O)N3CCCC3c3noc(C(C)C)n3)cc12` (centres undefined), the “Percent Effect” value turned out to be 24.5%. Take `O=S(=O)(NCCNc1ccc(-n2cccc2)nn1)c1cccs1`: the “Percent Effect” value was determined as 107.8%.

`CC(C)N1CCC(CNCc2c[nH]nc2C(C)(C)C)C1` (centres undefined): the “Percent Effect” value is on record as 7.799%. To `CCC(Nc1ccc(CCN2CCOCC2)cc1)C(N)=O` (centres undefined) belongs -19.51%; to `COc1ccc(SCC2CNc3nc4ccccc4c(=O)n32)cc1` (centres undefined), 44.86%. Turning to `CC(C)c1cc(N2CCC(N)CC2)n2nccc2n1`, the “Percent Effect” value was 24.37%. For `Cc1ccc(C2(CN3CCN(Cc4cncn4C)CC3)CC2)cc1.Cl`, the “Percent Effect” value is recorded as -21.08%. Take `Cl.NC1CCc2nc(-c3cccnc3)nc(Nc3ccc(F)cc3)c2C1` (centres undefined): the “Percent Effect” value is listed as 98.04%. `CSc1ncccc1C(=O)NCC(c1ccco1)N(C)C` (centres undefined): the “Percent Effect” value is 23%. To `O=C(c1cc(-c2cccs2)cs1)N1CCSCC1` belongs 48.33%. On to `COCCN1CCO[C@H]2CN(Cc3cc[nH]n3)C[C@H]21.O=C(O)C(F)(F)F.O=C(O)C(F)(F)F`, for which the “Percent Effect” value is reported as -6.862%.

As for `CC(C#N)CN(C)C(=O)CCNC(=O)OC(C)(C)C` (centres undefined), the “Percent Effect” value was found to be 19.92%. To `COc1cccc(CN(C)Cc2c(C)noc2C)c1OC` belongs -9.272%; to `CO[C@H]1CCN(c2nnc(C)s2)C[C@@H]1Cc1cccc(C)c1.O=C(O)C(F)(F)F`, 15.98%. As to `Cc1noc(C)c1CN1C[C@H](C)[C@]2(CCN(Cc3cccnc3)C2=O)C1.O=C(O)C(F)(F)F.O=C(O)C(F)(F)F`, the “Percent Effect” value was -5.753%. Turning to `NC(=O)CN1CC(c2nc(C3CC3)no2)C1.O=C(O)C(=O)O`, the “Percent Effect” value is on record as -1.644%. To `Cc1c(-c2nc3cc(S(=O)(=O)N4CCCC4)ccc3n2C)cnn1C` belongs -4.812%; to `O=C(c1cc(COc2ccc3c(c2)OCO3)[nH]n1)N1CCSCC1`, 102%.

In the case of `CS(=O)(=O)c1cnc(N2CCCC2)nc1C1CCN(C(=O)C2CC2)CC1`, the “Percent Effect” value came out at 60.16%. Consider `CCCc1cncnc1N1CCC2(CCC(=O)N(CCOC)C2)CC1`, for which the “Percent Effect” value was -26.49%. To `O=C(Nc1nccs1)c1csc(NC2CCCC2)n1` belongs 105.9%; to `Cc1nc(CN2C(=O)COC3(CCN(CC4CC4)CC3)C2C)cs1.O=C(O)C(F)(F)F` (centres undefined), 6.692%.

For `CC(C)C(NC(=O)N1CCN(c2ccc(Cl)cc2)CC1)C(=O)NC1CC1` (centres undefined), the “Percent Effect” value is 93.48%.

For `Cn1cccc1C(O)CNC(=O)COc1ccccc1F` (centres undefined), the “Percent Effect” value came to 31.15%.

Consider `Cc1nc(CCC(N)=O)cc(C2CCCCN2S(C)(=O)=O)n1` (centres undefined), for which the “Percent Effect” value was 34.9%. As for `N#CCc1ccc(NC(=O)CNc2ccc(Br)cc2F)cc1`, the figure is 10.15%. As for `Cc1cc2c(cc1C)OC1(C=C2)CCN(CC(=O)N2CCOCC2)CC1`, the figure is 44.67%.

`O=c1c2cc3c(cc2nnn1Cc1cccc(F)c1)OCCO3`: the “Percent Effect” value is -9.384%. As for `CN(C)[C@@H]1CN(Cc2ccccn2)C[C@H]1c1cn(C)c2ccccc12.Cl`, the figure is 54.37%; as for `CCNC(=O)[C@@H]1C[C@@H](NC(=O)Cc2ccncc2)CN1Cc1ccsc1`, 31.97%; as for `Cc1cc(C)c(C(=O)N(C)CCN(C)C(=O)c2[nH]c(C)cc2C)[nH]1`, 1.614%. To `CCc1ccc(CN(C)C(=O)C(c2ccccc2F)N(C)C)nc1` (centres undefined) belongs 0.2159%; to `CCCc1nnc(N2CCN(c3ccccc3Cl)CC2)o1`, 51.83%. To `CCCN1CCN(Cc2cc3cc(OCC)ccc3[nH]c2=O)CC1` belongs 16.06%; to `Cc1ccc(CN(CCN(C)C)Cc2c(C)nc3sccn23)o1.O=C(O)CC(O)(CC(=O)O)C(=O)O`, 26.14%.

`CC(=O)N1CCC(Cc2cccc(-c3ccnn3C)n2)CC1`: the “Percent Effect” value is 35.75%.

Regarding `Cc1cc(C)n(CCCn2cncc2-c2ccc3c(c2)CC(C)N3C)n1.Cl` (centres undefined), the “Percent Effect” value is 63.97%. To `CN(Cc1ccc(F)cc1)[C@@H]1CN(S(=O)(=O)N(C)C)C[C@H]1O` belongs 11.25%. `Cc1cc(N(C)CC2COc3ccccc3O2)nc(C)n1` (centres undefined): the “Percent Effect” value was 22.34%. As for `O=C(c1cnccn1)N1CCC(Oc2ncccc2Cl)CC1`, the figure is 13.63%. As for `Cl.O=C(NC1CCCC1)c1ccnc(C2CCNCC2)c1`, the figure is 56.56%; as for `Cn1cc(-c2nc(C(=O)N3CCCC3c3cnn(C)c3)cs2)cn1` (centres undefined), 20.68%. As for `Cc1nn(C)c2nc(NC3CCNCC3)sc12`, the figure is 23.18%. Take `CC(Cn1ccnc1)NCc1csc2c1CCCC2` (centres undefined): the “Percent Effect” value is on record as 52.3%. As for `Cc1cccc(CN2CCC3(CCC(C(=O)N(C)C)O3)CC2)n1` (centres undefined), the figure is 35.49%. `CSCC[C@H](NC(=O)CCn1ccc2c(Cl)cccc21)C(=O)O`: the “Percent Effect” value stood at 15.96%.
